Source: PubChem BioAssay
Hits are enriched below; roughly 0.4% of the tested compounds scored in any of these assays.
EPAC2 antag: EPAC2 (human) antagonism; EPAC2 GEF exchange of Rap1B-BODIPY-GDP, fluorescence; Q8WZA2; Potency, µM (series often up to 114 µM), for the others: at the highest dose activity, negative = inhibition, hits mostly inhibitors; AID 720708; 360,000 compounds, 0.18% hits; further: on the % scale 0 is the no-effect control and ±100 the full control effect; nearly all actives have a fitted effect of over 45% in size
EPAC2 agonist: EPAC2 (human) agonism. Q8WZA2. EPAC2 activation, biochemical qHTS; response scale: 100% = 6.5 mM cAMP response. Potency, µM (series often up to 154 µM), inactives show at the highest dose activation, hits mostly activators. 360,000 compounds, 0.079% hits; further: nearly all actives have a fitted effect of over 50% in size
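EPAC2 (100 nM) mixed with Rap1B loaded with BODIPY-GDP (250 nM) plus 50 uM unlabeled GDP; compounds pinned in, 5 min RT, then read every 5 min for 30 min (ex 480, em 540 nm). Normalized to cAMP control.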
EPAC1 antagonist: blocks human EPAC1 exchange factor. O95398. EPAC1 GEF assay, Rap1b-BODIPY-GDP exchange fluorescence. Potency, µM (highest dose often 115 µM), inactives show at the top dose activity change, negative = inhibition, usual class: inhibitors. 360,000 compounds, 0.14% hits. AID 720709;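 further: plate controls were vehicle for no effect and positive control for full effect; nearly all actives have a fitted effect of over 50% in size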
EPAC1 ag: activates human EPAC1 exchange factor. O95398. EPAC1 agonist qHTS, biochemical assay; response scale: 100% = response to 6.5 mM cAMP. Potency, µM (titrated, usually from 154 µM), for inactives: at the top dose activation, usual class: activators. 360,000 compounds, 0.073% hits. AID 720707; further: nearly all actives have a fitted effect of over 60% in size
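Multi-concentration qHTS readout: loss of Rap1B-bound BODIPY-GDP fluorescence driven by 100 nM EPAC1 with excess GDP (50 uM), monitored kinetically at room temperature; agonist response expressed relative to 6.5 mM cAMP.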
B2AR arrestin: agonists driving beta-arrestin recruitment to human beta2-adrenergic receptor; AID 492947; P07550; Potency, µM (series often up to 46.1 µM), inactives show top-dose activation, usual class: activators; beta-arrestin recruitment to beta2AR, cell-based reporter; 330,000 compounds, 0.02% hits;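 further: 0% = DMSO controls and full agonism = EC100 isoproterenol or metaproterenol; nearly all actives have a fitted effect of over 65% in size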
Target sequence (P07550 whole entry, looked up): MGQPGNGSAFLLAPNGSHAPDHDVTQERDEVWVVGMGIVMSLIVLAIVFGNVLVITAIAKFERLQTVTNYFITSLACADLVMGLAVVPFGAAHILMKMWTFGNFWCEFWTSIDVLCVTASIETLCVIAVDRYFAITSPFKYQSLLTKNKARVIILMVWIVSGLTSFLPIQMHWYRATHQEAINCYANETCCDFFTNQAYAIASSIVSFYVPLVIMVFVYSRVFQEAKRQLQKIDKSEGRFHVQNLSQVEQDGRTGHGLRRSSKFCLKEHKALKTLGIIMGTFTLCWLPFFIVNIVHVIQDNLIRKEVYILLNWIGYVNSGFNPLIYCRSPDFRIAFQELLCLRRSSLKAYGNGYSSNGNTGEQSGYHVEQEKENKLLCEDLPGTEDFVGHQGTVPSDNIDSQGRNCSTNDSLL
Numbers without * were called inactive; ? = inconclusive; . = no result given. The call rests on the fitted dose curve; in most records, active means well fitted curve in the direction sought with a large enough effect; inconclusive means small, poorly fitted or top-dose-only effect, or another doubt; inactive means no such curve, though single readings can be large; an effect the other way counts as inactive or inconclusive. Potency means the concentration at half of the fitted maximal effect.

SMILES | EPAC2 antag | EPAC2 agonist | EPAC1 antagonist | EPAC1 ag | B2AR arrestin
CC(C)=C1CCC(C)CC1=NNC(N)=S (stereo unspecified) | 9% | 6% | 1% | 7% | .
Cc1cc(NC(=O)COC(=O)CCn2c(C)csc2=O)c([N+](=O)[O-])cc1C | -13% | 21% | -5% | -2% | .
CCN1C(=O)/C(=C/c2ccc(OCc3ccc(C(=O)O)cc3)c(Cl)c2)NC1=S | 26% | 11% | 89µM* | 4% | -1%
Cc1cccc(N2CCN(C3C(=O)Nc4ccccc4-n4nnnc43)CC2)c1C (stereo unspecified) | -6% | 15% | -3% | -1% | .
CCc1ccc2c(c1)NC(=O)C2(C)Cc1ccc(Cl)s1 (stereo unspecified) | ? | 13% | -15% | -5% | .
Cc1cc(C)c(S(=O)(=O)/N=C2\C=C(Nc3ccc(C(=O)O)cc3)C(=O)c3ccccc32)c(C)c1 | 28% | 4% | -5% | 100µM* | -2%
CCOC(=O)c1cc2c(ccn2C)n1CC(=O)N1CCN(c2cccc(C(F)(F)F)c2)CC1 | ? | -14% | 56µM* | -29% | 0%
C=C1CCN(C(Cc2ccccc2)C(=O)OC)S(=O)(=O)c2ccc(F)cc21 (stereo unspecified) | 56µM* | 12% | -20% | -17% | -1%
CC1=NN(C(C#N)c2ccc(F)cc2)C(c2ccccc2)C1 (stereo unspecified) | -4% | 5% | -2% | -8% | 3%
COc1ccccc1C1SCCN1S(C)(=O)=O (stereo unspecified) | 0% | 7.9µM* | -2% | -2% | 1%
Cc1cccc(N(Cc2ccccc2)C(=O)CSC(C)C(=O)Nc2cc(C)on2)c1 (stereo unspecified) | -7% | 5% | -12% | 112µM* | 0%
CC[C@@]1(c2ccccc2OC)ON(c2ccccc2C(F)(F)F)C1=O | 14µM* | 1% | -22% | -8% | -1%
Cc1cc(/C=C2\SC(=S)NC2=O)cc(C)c1O | 16µM* | 1% | ? | 7% | 0%
O=C(O)CN1C(=O)/C(=C\c2cc(Br)ccc2OCc2ccccc2F)SC1=S | 56µM* | 0% | ? | 6% | 0%
CCOC(=O)c1cc(C)n(-c2ccc(Cl)cc2)c1C | ? | 2% | 4% | -4% | -1%
CC1=CC(C)(C)N(C(=O)CCl)c2cc(C)ccc21 | 50µM* | 6% | -9% | -5% | 0%
Cc1ccc(/C=C2\SC(=S)N(NS(=O)(=O)c3ccc(C)cc3)C2=O)cc1 | 45µM* | -3% | ? | 11% | 0%
Oc1c(CN2CCc3ccccc3C2)cc(Cl)c2cccnc12 | 6% | 12% | 9% | -21% | 7.1µM*
COc1cccc(OC)c1OC(=O)c1ccccc1 | ? | 6% | 2% | 5% | .
Oc1ccc(/C(Cc2ccccn2)=N\Nc2ccccc2)c(O)c1 | 45µM* | 8% | ? | 19% | 0%
COc1ccc(NC(=O)c2cccc3ccccc23)cc1 | 14% | -4% | 14% | -5% | -1%
CC(C)CC(=NNC(=O)c1ccncc1)c1cc(Cl)ccc1O | 2% | ? | -1% | 100µM* | .
Cc1cccc(C)c1OCC(=O)Nc1ccccc1N1CCCCC1 | 10µM* | 7% | 1% | -2% | 0%
C[C@@H]1CN([C@@H](C)CO)C(=O)CCCn2nncc2CO[C@@H]1CN(C)C(=O)c1cc(-c2ccccc2)on1 | -15% | -9% | 9% | 14% | .
Cn1cc([C@]2(O)C(=O)Nc3ccc(Br)cc32)c2ccccc21 | 50µM* | -2% | 0% | -5% | .
SMILES | EPAC2 antag | EPAC2 agonist | EPAC1 antagonist | EPAC1 ag | B2AR arrestin
CCOC(=O)CC(=O)CSc1nc2ccc(C)cc2cc1C#N | 36% | 100µM* | 10% | ? | 11%
CCCCNc1c2c3c(cccc3n(C)c1=O)C(=O)c1ccccc1-2 | 201% | 62% | 206% | 60% | 0%
CC1(C(=O)NS(=O)(=O)c2cccc(C#N)c2)CCN1C(=O)CC1CC1 (stereo unspecified) | 6% | 6% | 3% | 0% | .
CN(C)c1ccc(CNC(=O)CCc2ccc(S(=O)(=O)N3CCCCCC3)cc2)cc1 | -6% | 10% | -4% | 6% | 0%
Clc1ccc(-c2csc(=Nc3cccnc3)n2CCCn2ccnc2)cc1Cl | -7% | -2% | 9% | 7% | -1%
Cc1cc(/C=C2\SC(=S)NC2=O)c(C)n1C | -2% | -6% | ? | 0% | -1%
CC1CCN(C(=O)CSc2nnc(CN3CCOCC3)n2-c2ccccc2)CC1 | 2% | -6% | 32µM* | 9% | 0%
O=C1NC(=S)S/C1=C\c1cc(Cl)cc(Cl)c1O | 56µM* | -11% | 40µM* | -10% | .
O=C(O)c1ccc(Cl)c(S(=O)(=O)NC(Cc2c[nH]c3ccccc23)C(=O)O)c1 (stereo unspecified) | 6% | 12% | -7% | 3% | 0%
CCCCCCCCCc1conc1C(=O)/C=C/c1oc2c(c1C)CCC(C)C2 (stereo unspecified) | ? | -18% | 1% | -26% | .
Cn1c(=O)c(/C=C/c2ccc(F)cc2)nc2ccccc21 | 8% | 2% | -3% | -16% | 12%
CCOC(=O)c1c(NC(=O)/C=C/C(=O)O)sc(C)c1-c1ccc(C(C)(C)C)cc1 | ? | -18% | 56µM* | -12% | 0%
O=C(O)C(Cc1ccccc1)N1C(=O)/C(=C/c2cccs2)SC1=S (stereo unspecified) | ? | -12% | -2% | -5% | 0%
Cc1cccc(C)c1OC(=O)c1ccccc1 | 50µM* | 7% | -8% | -1% | .
CCOc1ccc(-n2c(C)cc(C(=O)CCl)c2C)cc1 | 8.9µM* | 9% | -22% | 1% | 1%
COCCn1c(-c2ccc(Br)cc2)csc1=Nc1cccnc1 | 45µM* | -3% | -1% | 10% | 0%
O=C(Nc1ccc(OCC(=O)N2CCOCC2)cc1)c1cccc(Cl)c1 | 1% | -2% | -17% | -13% | 0%
Cn1c(CC(=O)NNC(=O)c2cncc(Br)c2)nc2ccccc21 | 10% | -1% | 8% | -5% | -1%
Cc1ccc(C2CC(c3cccs3)=NN2C(=O)CSc2nc(=O)n3cc(C)ccc3n2)cc1 (stereo unspecified) | 7% | 8% | -10% | 112µM* | 6%
CC1=Nc2ccccc2/C1=C\c1nc(-c2ccc(F)cc2)oc1O | 47% | ? | 26% | 89µM* | 0%
Cc1ccc(NC(=O)c2sc3nc(CCl)[nH]c(=O)c3c2C)c(C)c1 | -3% | 4% | -17% | 3% | 0%
CCNc1ccc2noc3c2c1C(=O)c1ccccc1-3 | 152% | 89µM* | 415% | 112µM* | 0%
CC(C)CN(C(=O)CSc1nnc(C2CC2)n1-c1ccccc1)C1CCS(=O)(=O)C1 (stereo unspecified) | 1% | 4% | -1% | 5% | 0%
